Results filed as inconclusive are left out. Calls of active or inactive are those of the source. Calls come from the whole dose curve; as a rule, active = well fitted activation curve with a large enough effect in the repeat runs; inconclusive = weak or mixed curves; inactive = flat fitted curve, though single readings scatter.
test: A CellTox Green Cytotoxicity Assay to monitor cytotoxicity in HepG2 cells - 24 hour (AID 1224878); conditions: CellTox Green fluorescence; series mostly up to 76.8 µM; cytotoxicity: at the top concentration; note: nearly all actives have a fitted effect of over 45% in size
From the text: National Center for Advancing Translational Sciences [NCATS]
NIH Chemical Genomics Center [NCGC]
U.S. Environmental Protection Agency [EPA]
National Institutes of Environmental Health Sciences [NIEHS]
National Toxicology Program [NTP]
Cell-based models are critical for drug discovery. Determining the natural cytotoxic effects resulting from test compounds is an essential research activity. A CellTox Green Cytotoxicity Assay to monitor cytotoxicity in real time of continues cell culture during 40 hours of the compound treatment was used to screen Tox21 10K library compounds in HepG2 cells. CellTox Green Cytotoxicity Assay is a nonlytic, homogeneous, biofluorescent method to measure cytotoxicity in cell culture after experimental manipulation. The assay system uses a proprietary asymmetric cyanine dye that is excluded from viable cells but preferentially stains the dead cell's DNA. […] Viable cells produce no appreciable increases in fluorescence. Therefore, the fluorescence signal produced by the binding interaction with dead cell DNA is proportional to cytotoxicity.
The mixture of HepG2 cell suspension and reagents were dispensed at 600cells/6 ul/well in 1536-well tissue culture treated black solid bottom plates using a Multidrop dispenser. After the assay plates were incubated at a 37 C/5% CO2 incubator for 5 hours, 23 nL of compounds dissolved in DMSO, positive and negative controls was transferred to the assay plate by a pintool work station. The plates were incubated at 37 C for 40 hours. The fluorescence intensity were measured at 0h, 8h, 16h, 24h, 32h and 40h time points using ViewLux plate reader during compound treatment.
% is set by controls: 0 for no effect and ±100 for the full control effect; potency is the fitted concentration of half-maximal effect.

SMILES	cytotoxicity	Potency
OC[C@@H](O)[C@H](O)[C@@H](O)[C@@H](O)CO	21.1% (inactive)	
O=C(O)c1ccccc1C(=O)OCc1ccccc1	-9.65% (inactive)	
Cc1ccc(S(=O)(=O)NC(=O)NC2CCCCCCC2)cc1	2.13% [at 35.3 µM] (inactive)	
CC(=O)OCCCc1ccccc1	1.26% (inactive)	
C=C[C@@H](C)CCC=C(C)C	-7.02% (inactive)	
COc1cc2c(Nc3ccc(Br)cc3F)ncnc2cc1OCC1CCN(C)CC1	-0.219% [at 35.3 µM] (inactive)	
Nc1ccc(/C=C/c2ccc(N)cc2S(=O)(=O)O)c(S(=O)(=O)O)c1	-13.6% [at 0.29 µM] (inactive)	
CC(C)CCO	11.8% (inactive)	
CC(C)(C)c1ccc(C=O)cc1	10.3% (inactive)	
CCOC(=O)C(=O)c1csc(NC=O)n1	-19% [at 35.3 µM] (inactive)	
C=CCOc1c(Br)cc(Br)cc1Br	14.8% (inactive)	
CCC(C)(CCC(C)C)C(=O)[O-].CCC(C)(CCC(C)C)C(=O)[O-].[Zn+2] (stereo not given)	3.1% (inactive)	
CC(C)C(=O)c1ccccc1	-5.25% (inactive)	
COc1cccc2sc(N)nc12	-3.69% (inactive)	
CC1(N)CCC(C(C)(C)N)CC1 (stereo not given)	-4.09% (inactive)	
NC(=O)NC(=O)Cc1ccccc1	-4.92% [at 35.3 µM] (inactive)	
C=CC(C)(O)CC/C=C(\C)CC (stereo not given)	-1.1% (inactive)	
FC(F)(F)c1ccc(Cl)cc1Cl	8.27% (inactive)	
CC(C)=CC(C)(C)C	9.99% (inactive)	
CC1=CC[C@H](CC=O)C1(C)C	-10.3% (inactive)	

SMILES	cytotoxicity	Potency
CCN1CN(CC)CN(CC)C1	0.0327% (inactive)	
O=C(COCCOCCOCC(=O)Nc1c(I)cc(I)c(C(=O)O)c1I)Nc1c(I)cc(I)c(C(=O)O)c1I	-5.53% [at 35.3 µM] (inactive)	
NC(=O)C1(N2CCCCC2)CCN(CCCC(=O)c2ccc(F)cc2)CC1	-1.01% [at 35.3 µM] (inactive)	
CCOC(=O)CC(CC(=O)OCC)(OC(C)=O)C(=O)OCC	3.17% (inactive)	
FC(F)(F)/C(=N\OCC1OCCO1)c1ccc(Cl)cc1	9.18% (inactive)	
CCC1COC(=O)O1 (stereo not given)	-21.2% (inactive)	
Cc1cccc(Nc2ccncc2S(=O)(=O)NC(=O)NC(C)C)c1	-1.62% [at 35.3 µM] (inactive)	
O=S(=O)(O)SSS(=O)(=O)O	-5.91% (inactive)	
COc1cc2c3cc1Oc1cc(ccc1O)C[C@@H]1c4c(cc(OC)c(O)c4Oc4ccc(cc4)C[C@@H]3N(C)CC2)CC[N+]1(C)C	-14.2% [at 35.3 µM] (inactive)	
Cc1ccccc1C(=O)N1CC/C(=N\OS(=O)(=O)O)c2ccc(Cl)cc21		26.8 µM (active)
CC(C)c1ccccc1O	16.1% (inactive)	
CC(=O)/C=C/c1ccco1	-0.28% (inactive)	
CCCCC(CC)COC(=O)c1ccccc1 (stereo not given)	-2.32% (inactive)	
C=CCOCC(CO)(COCC=C)COCC=C	-2.45% [at 35.3 µM] (inactive)	
CCCCCCCCCCCCC	-4.38% (inactive)	
NC(=O)NNC(N)=O	-20.1% (inactive)	
CCC(C)N (stereo not given)	-12.6% (inactive)	
Cc1ccc2c(c1)c1c3n2CCNC3CCC1 (stereo not given)	22.1% [at 35.3 µM] (inactive)	
Cc1nc([N+](=O)[O-])cn1-c1ccc([N+](=O)[O-])cc1	4.44% [at 35.3 µM] (inactive)	
CCCCCCCCCOCC1CO1 (stereo not given)	3.47% (inactive)	

Source: PubChem BioAssay (Tox21)
